# Bioassay records deposited in PubChem by several laboratories.
# Most compounds without a hit are left out; they make up all but 2.7% or so of the library.
# CHT PAM – allosterically activates the human high affinity choline transporter; AID 488977; B-score at 10 µM; 310,000 tested, 0.49% active; CHT-expressing cells, membrane potential dye, choline EC20; hits give high values; LV-AA mutant CHT in HEK293 cells;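 active = initial fluorescence not abnormally high and integrated response B-score, plate-corrected, over 3 SD above library mean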
# TMEM16A inh – mouse TMEM16A channel inhibition, primary screen; AID 588511; HEK293 TMEM16A/YFP iodide influx fluorescence, ionomycin; normalized B-score (activity score, 25-100; higher = stronger inhibition) at 10 µM; 310,000 tested, 1.2% active;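 active = ratio plate-corrected score three or more library SD toward inhibition, starting fluorescence score within five deviations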;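 also: score derived from kinetic fluorescence span divided by baseline fluorescence per well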
# CHT block – inhibits the human high affinity choline transporter; Q9GZV3; CHT-expressing cells, membrane potential dye, choline response; hits give low values; B-score at 10 µM; 310,000 tested, 0.86% active;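 active = B-score over 3 SD under the library average, and starting fluorescence ratio not unusually high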;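 also: choline stimulus applied at its EC90 after an EC20 pre-addition; B-score computed on integrated fluorescence ratio after choline addition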
# ANO1 activ – activators or potentiators of mouse TMEM16A chloride channel; B-score at 10 µM; AID 623877; HEK293 TMEM16A/YFP-H148Q/I152L, iodide quench fluorescence; hits give low values; Q8BHY3; 340,000 tested, 0.3% active;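 active = fluorescence-ratio B-score plate-corrected deviation score at least 3 library SD below zero, with starting fluorescence score within 5 deviations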;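 also: channel opened by trigger with iodide after compound preincubation; score built on the fluorescence ratio of max minus min over baseline; more negative score means more quench and so TMEM16A activation or potentiation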
# IDE cell activ – activators of human insulin-degrading enzyme in cells | P14735 | HEK cells, FAbeta-B cleavage, fluorescence polarization; 0% vehicle, 100% cell-free pure enzyme wells | activation, % at 5.96 µM | 340,000 tested, 0.073% active | AID 493087;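 active = activation above the mean of all tested compounds plus 3 SD, set per screening campaign, cut at about 17% in these data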
# IDE inh – cellular human IDE inhibition; inhibition, % at 5.59 µM; HEK cells, FAbetaB cleavage, fluorescence polarization; 320,000 tested, 0.41% active; AID 434962;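 active = percent inhibition above the average of all tested compounds plus 3 SD, set per screening campaign, cut at about 16% in these data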;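 also: IDE supplied by intact live HEK cells; FP after avidin binding of uncleaved biotin substrate so inhibition keeps polarization high; 0% = DMSO wells and 100% = 60 µM reference IDE inhibitor Ii1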
# CHT block conf – human CHT inhibition, confirmatory screen; shares compounds with CHT block; CHT-expressing cells, choline membrane potential dye; LV-to-AA substituted CHT, HEK293 cells; CHT activity remaining % of control (hits give low values), % at 10 µM; 2,400 tested, 70% active; AID 493221;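 active = choline transporter activity left, mean of duplicates at 10 µM, below buffer-only control mean minus 3 SD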;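 also: depolarization triggered by choline at its EC90 following an EC20 pre-addition; 0% = hemicholinium-3 full block and 100% = buffer-only control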
# HEK293 CHT ctr – CHT inhibitor counter-screen hit in parental HEK293 cells | shares compounds with CHT block | membrane potential dye, choline response; active = decrease or increase beyond buffer ±3SD | membrane potential ratio readout (active if shifted either direction beyond buffer ±3SD; no single direction) at 10 µM | 2,400 tested, 4% active;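 also: parental cells lack the transporter so any hit is non-specific; ratio is peak minus trough fluorescence over baseline after EC90 choline challenge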
# TMEM16A reconf – re-confirmation of mouse TMEM16A chloride channel inhibitors | shares compounds with TMEM16A inh | HEK293 TMEM16A/YFP-H148Q, iodide quench fluorescence; ionomycin added to raise cell calcium | inhibition, % at 10 µM | 2,300 tested, 39% active | AID 652189;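 active = mean duplicate percent inhibition, scaled so buffer wells are 0 and the reference blocker 100, over three buffer SD above buffer mean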
# TMEM16A Ca cntr – calcium mobilization counter-screen hit for TMEM16A inhibitor series. shares compounds with TMEM16A inh. TMEM16A/YFP HEK293, Fluo4 calcium mobilization. calcium response (% of ionomycin), % at 10 µM. 2,300 tested, 2% active. AID 652231;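 active = duplicate-averaged calcium signal over 20% of the ionomycin maximum, relative to buffer baseline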;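 also: each well's signal is peak minus trough fluorescence divided by its pre-addition baseline; 0% = buffer wells and 100% = ionomycin wells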
# Parental YFP cnt – acts in parental YFP-HEK293 cells lacking TMEM16A, counter-screen; iodide YFP quench, ionomycin; 2,300 tested, under 10 active; YFP ratio F(max-min)/F0 at 10 µM; AID 652233; shares compounds with TMEM16A inh;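 active = yellow fluorescent protein signal ratio exceeding the buffer control mean by over 5 SD of those controls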;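 also: ratio is mean of duplicate wells from kinetic YFP trace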
# ClC-1 inh – selectivity of TMEM16A inhibitors: inhibition of rat ClC-1 chloride channel. shares compounds with TMEM16A inh. CHO ClC-1-YFP, iodide influx fluorescence quench; iodide control reads 0, buffer control 100. ratio percent, % at 10 µM. 2,300 tested, under 10 active;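 active = duplicate-mean ratio percent above the mean of iodide-only control wells, which defines zero, plus 5 of their SD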;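 also: higher percent means stronger block of ClC-1 iodide influx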
# Starred values were filed as active, the others as inactive; i = inactive; . = no result shown.
SMILES,CHT PAM,TMEM16A inh,CHT block,ANO1 activ,IDE cell activ,IDE inh,CHT block conf,HEK293 CHT ctr,TMEM16A reconf,TMEM16A Ca cntr,Parental YFP cnt,ClC-1 inh
O=C(Nc1cccc(-n2cnnn2)c1)c1ccc(Cl)cc1Cl,i,i,i,i,-1.4,-1.3,.,.,.,.,.,.
N#Cc1c(C(F)(F)F)cc(-c2cccc(Cl)c2)[nH]c1=O,i,25*,-5.15*,i,-3.6,3.7,i,i,28.5%*,i,-1.06,-8.5
O=C(CSCc1nc2ccccc2[nH]1)N1CCN(c2ccc(F)cc2)CC1,i,25*,-5.01*,i,-4.1,-0.6,i,i,19.5%*,i,-0.981,-16.5
CC(C)(C)c1cc[n+](-c2[nH]c(=O)sc2/C=N/N=C(\[O-])c2cccnc2)cc1,i,i,i,i,1.5,-0.3,.,.,.,.,.,.
COc1ccc(CCN2CC(C(=O)NCCc3ccccc3C(F)(F)F)CCC2=O)cc1 (centres undefined),i,i,i,i,3.7,-1.5,.,.,.,.,.,.
CCN(CC)c1ccc(C(=O)NNC(=O)CN2C(=O)NC(C)(c3ccccc3)C2=O)cc1 (centres undefined),.,.,.,i,2.3,-3.8,.,.,.,.,.,.
CC(c1ccco1)N(C(=O)c1ccccc1NS(=O)(=O)c1ccc(Cl)c([N+](=O)[O-])c1)c1ccccn1 (centres undefined),i,100*,-7.79*,i,0.8,-5.3,66.4%*,i,26.5%*,i,-0.911,-22.5
N#CC(C#N)=c1ccc2c(c1)N1C3=C(CCCC3)CC3CCCCC31N=2 (centres undefined),i,25*,-11.2*,i,8.1,4.7,62.2%*,i,i,i,-0.855,-1.0
CCC(C(=O)N1CCOCC1)n1nc(C)c2sc3ccccc3c2c1=O (centres undefined),i,i,i,i,-3.3,2.8,.,.,.,.,.,.
O=c1[nH]c(=O)n(-c2ccc(F)cc2)c2c1C(C(F)(F)F)(C(F)(F)F)N=C(c1ccc(F)cc1)N2,i,25*,-6.96*,i,6.5,-1.6,54.3%*,i,26.0%*,i,-0.947,-23.5
Cc1cccc(C(=O)OCC(=O)c2ccc3c(c2)NC(=O)CO3)c1,.,.,.,i,5.7,1.7,.,.,.,.,.,.
CCn1c(N2CCN(S(=O)(=O)c3ccc(Cl)cc3)CC2)nc2ccccc21,i,25*,-11.6*,i,0.0,0.0,44.0%*,i,i,i,-1.3,-8.0
c1csc(-c2noc(COc3ccc4c(c3)CCCC4)n2)c1,i,i,i,i,-7.6,1.9,.,.,i,i,-1.16,-13.0
CC(/C=C1\SC(=S)N(C(C(=O)O)c2ccccc2)C1=O)=C\c1ccccc1 (centres undefined),i,100*,i,i,6.1,-1.5,45.6%*,i,71.5%*,i,-1.01,-68.0
O=C(COc1ccccc1Br)c1ccc(O)cc1O,i,100*,-5.74*,i,-2.0,-0.3,53.5%*,i,i,i,-1,-10.5
Cc1cc(=O)[nH]c2nnc(-c3ccc(Br)cc3)n12,i,i,i,i,1.3,.,.,.,.,.,.,.
Cc1cccc(C(=O)Nc2sc(-c3ccccc3)cc2C(=O)O)c1,i,25*,-6.33*,i,-4.6,6.3,52.8%*,i,i,i,-0.85,-0.5
COc1ccc(-c2cc(C(F)(F)F)c3c(=O)n(-c4ccccc4)[nH]c3n2)cc1,i,100*,-6.03*,i,5.3,-7.0,65.9%*,2.28*,23.0%*,i,-1.16,-4.5
CCOc1ccc(N=C2NC(=O)S/C2=C\c2ccc(N(C)C)cc2)cc1,i,i,i,i,-13.1,13.0,.,.,i,i,-0.92,28.5
CC(C)c1cccc(C(C)C)c1NC(=O)CN1CCCC1,i,i,i,i,5.6,2.4,.,.,.,.,.,.
COc1ccccc1-n1c(SCC(=O)Nc2ccccc2F)nc2[nH]ncc2c1=O,i,i,i,i,-26.2,6.0,.,.,.,.,.,.
c1csc(-c2ccn[nH]2)c1,i,i,i,i,0.7,-3.8,.,.,.,.,.,.
O=C(c1ccc(CS(=O)c2ccccc2Cl)o1)N1CCOCC1 (centres undefined),i,i,i,i,7.3,-3.2,.,.,.,.,.,.
C=CCc1ccc(O)c(-c2cc(CC=C)ccc2O)c1,i,100*,-9.85*,i,-0.7,0.8,36.4%*,i,31.5%*,i,-0.875,-4.0
O=C(Cc1ccc(S(=O)(=O)N2CCOCC2)s1)Oc1ccc(F)cc1,i,i,i,i,-2.9,0.2,.,.,.,.,.,.
CCC1(CC)C(=O)NC(=O)NC1=S,.,.,.,i,-0.8,.,.,.,.,.,.,.
COc1ccc(-c2nc(CN3CCN(c4ncnc5ccccc45)CC3)c(C)o2)c(OC)c1,i,100*,-5.1*,i,5.8,2.4,51.9%*,i,19.5%*,i,-1.06,-15.0
CCn1c(SCc2nc(-c3ccc(Cl)cc3)no2)nnc1-c1ccco1,i,100*,-12.8*,i,3.1,2.5,3.1%*,i,i,27.5%*,-0.926,-11.0
CN1C(=O)c2ccccc2NC(=O)[C@]12O[C@@H]2c1cccc(O)c1,i,i,i,i,1.5,-1.6,.,.,i,i,-0.55,-8.5
O=c1c2cc(Br)ccc2nc(-c2ccc(Cl)cc2)n1O,i,25*,-6.12*,i,1.9,3.8,41.2%*,i,39.0%*,110.0%*,-0.875,-5.5
